Measured values as given in PubChem BioAssay (NCATS).
“And” between values parts separate entries of the source, which are not always exact repeats. Equal entries are not always repeated. Inconclusive results are not listed. The source made the active and inactive calls. Unless noted, calls follow the shape of the dose curve; as a rule, active = well fitted curve in the direction sought with a large enough effect; inconclusive = small, poorly fitted or top-dose-only effect, or another doubt; inactive = no such curve, though single readings can be large; an effect the other way counts as inactive or inconclusive.

Assays:
[1] = target: Cytochrome P450 3A4 (Homo sapiens) (UniProt P08684); test: qHTS Assay for Activators of Cytochrome P450 3A4 (AID 885); also: nearly all actives have a fitted effect of over 65% in size; also: potency is read from the fitted curve at half-maximal effect
Summary of the method: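 Using 20nM recombinant human CYP3A4 in potassium phosphate (200mM), substrate Luciferin-PPXE at 25uM, luminescent luciferin detection followed a 60-min RT NADPH reaction; data scaled to 57 uM ketoconazole.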

[2] = target: Muscarinic acetylcholine receptor M1 (Rattus norvegicus) (UniProt P08482); test: qHTS Assay for Antagonists of Acetylcholine Muscarinic M1 Receptor: Kinetic Measurement of Intracellular Calcium Response (AID 943);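 also: Fluo-4 calcium signal as peak divided by basal fluorescence over 4 min; series mostly up to about 35 µM; nearly all actives have a fitted effect of over 75% in size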
Summary of the method: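 Quantitative HTS in CHO-M1 (rat receptor) cells: 10 min compound exposure ahead of 100 nM carbachol, Fluo-4 fluorescence followed 4 min, value expressed as peak-to-basal ratio.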

[3] = qHTS Assay for Identification of Small Molecule Agonists for Thrombopoietin (TPO) Signaling Pathway (AID 917); also: % is scaled to controls: 0 for no effect and ±100 for the full control effect
Summary of the method: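 Ba/F3 (mouse) + hTPO receptor + GpIIb-promoter luciferase; IL-3 withdrawn overnight; compound + 26 pM TPO (EC50), 24 hrs, 37 C, 5% CO2; Steadylite luminescence, 10 min RT.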

[4] = Validation of Assay for Modulators of Lamin A Splicing (AID 1459; active = well fitted curve in the direction sought with a large enough effect in the signal ratio; the % refers to the signal ratio;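 also: cells exposed to compound for two days before reading; 0% is about no effect; ratio rise marks activators and ratio drop marks inhibitors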)
Summary of the method: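 Readout: ratio of GFP (500-530 nm) to RFP (575-640 nm) total object intensity by 488 nm laser-scanning cytometry after 48 hrs. Cells were HeLa S3 clones carrying lamin A-EGFP minigene plus DsRed2 viability reporter; vehicle 0.5% DMSO final.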

[5] = target: DNA repair nuclease/redox regulator APEX1 (Homo sapiens) (UniProt P27695); test: qHTS Validation Assay for Inhibitors of the Human Apurinic/apyrimidinic Endonuclease 1 (APE1) (AID 1705;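 also: TAMRA fluorescence gain over two minutes as APE1 cuts a quenched THF abasic duplex; series mostly up to about 57 µM; % is scaled to controls: 0 for no effect and ±100 for the full control effect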)
Summary of the method: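 Read-out: TAMRA fluorescence (525 nm ex, 598 nm em) from cleavage of a quenched THF abasic-site duplex, 50 nM final; activity taken as intensity change between third and first of three reads 60 s apart.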

[6] = Counterscreen for APE1 Inhibitors: Fluorescent Dye Displacement Validation Assay (AID 1707);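 also: plate controls were ThO with dsDNA and no compound for no effect and ThO without dsDNA for full effect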
Summary of the method: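 Loss of Thiazole Orange fluorescence marks promiscuous DNA binders. The dye (250 nM) is mixed with 50 nM abasic-site dsDNA in pH7.5 Tris buffer containing MgCl2, then compounds are added and emission is read once.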

[7] = target: Endonuclease 4 (Escherichia coli (strain K12)) (UniProt P0A6C1); test: Counterscreen for APE1 Inhibitors: qHTS Validation Assay for Inhibitors of Endonuclease IV (AID 1708); also: % is scaled to controls: 0 for no effect and ±100 for the full control effect
Summary of the method: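 Measured as reaction progress, the fluorescence gain between first and third kinetic reads after adding 50 nM TAMRA/BHQ-2 THF duplex to 2 nM enzyme preincubated 15 min with compound; 2 mM MgCl2, pH 7.5.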

[8] = qHTS for differential inhibitors of proliferation of Plasmodium falciparum line 7G8 (AID 1815);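 also: parasite growth measured after three days of incubation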; also: potency is read from the fitted curve at half-maximal effect
[9] = qHTS for differential inhibitors of proliferation of Plasmodium falciparum line W2 (AID 1883); conditions: Potency: Plasmodium falciparum W2 proliferation inhibition;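 also: parasites grown with compound for 72 h before lysis and staining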; also: potency is read from the fitted curve at half-maximal effect
[10] = target: Ferritin light chain (Equus caballus) (UniProt P02791); test: qHTS Validation Assay for Identification of Novel General Anesthetics (AID 2323); also: series mostly up to about 77 µM; % is scaled to controls: 0 for no effect and ±100 for the full control effect
Summary of the method: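 10 uM horse-spleen apoferritin + 1-AMA (50% saturated, PBS); cpd pin-transferred, 10 min RT. Ex 380/Em 535 nm endpoint. Activity normalized between free 1-AMA and 1-AMA/apoferritin; 4-parameter Hill fit of concentration-response.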

[11] = target: ATP-dependent DNA helicase Q1 (Homo sapiens) (UniProt P46063); test: qHTS Validation Assay for Inhibitors of RecQ-Like Dna Helicase 1 (RECQ1) (AID 2353);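 also: plate controls were DMSO vehicle for no effect and enzyme-free control for full effect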
Summary of the method: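 RECQ1T1 50 nM; forked duplex (20 bp + 30-nt ss tails) 200 nM, ATP 2 mM final; pH 8.0, 2 mM MgCl2, 2.5 ug/ml poly(dI-dC); 15 min compound preincubation; discontinuous kinetic read over 2 h at RT.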

[12] = Validation screen for inhibitors of Lassa infection (AID 463096; calls by dose curve; also: % is scaled to controls: 0 for no effect and ±100 for the full control effect)
[13] = Validation screen for small molecules that induce DNA re-replication in MCF 10A normal breast cells (AID 463097); also: 0% is about no effect; nearly all actives have a fitted effect of over 60% in size
Summary of the method: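 250 MCF 10A cells/well; compound pin-transferred; 48 hr, 37 C, 5% CO2; Hoechst 40 min; imaged 405/500-530 nm. Hits = more high-intensity nuclei.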

[14] = target: Transient receptor potential cation channel subfamily V member 1 (Homo sapiens) (UniProt Q8NER1); test: HTS Assay for Compounds that Act as Enhancers of the Vanilloid Receptor 1 (AID 488979); also: 0% is about no effect
Summary of the method: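 TRPV1-expressing cells loaded with Fluo-8 calcium dye; compounds added and calcium influx read kinetically for 3 min (agonist phase), then capsaicin at EC20 added and read 2 min more for enhancement. Fluorescence ex 480/em 520 nm.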

[15] = target: Thyrotropin receptor (Homo sapiens) (UniProt P16473); test: qHTS Assay for Antagonists of the Thyroid Stimulating Hormone Receptor (AID 488980); also: series mostly up to about 58 µM; 0% is about no effect
Summary of the method: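 TSHR-HEK293 cells; 70 uM RO 20-1724 PDE inhibitor; compound + EC80 TSH (4 nM final); anti-cAMP cryptate antibody/cAMP-d2 in lysis buffer, 30 min RT; HTRF 665/620 nm read.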

[16] = target: Thyrotropin-releasing hormone receptor (Homo sapiens) (UniProt P34981); test: qHTS for Small Molecule Agonists and Allosteric Enhancers of Human TRH Receptor: Validation Screen for Agonists (AID 493127;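 active = calcium activation more than 3 SD above the typical response in the agonist read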;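 also: intracellular calcium rise by fluo-8 fluorescence before TRH EC20 addition; 0% is about no effect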); conditions: TRH receptor agonist cell assay; at 2 µM; active compounds read high
Summary of the method: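 Kinetic fluorescence assay of agonist-induced calcium release: overnight-plated TRHR cells, room-temperature fluo-8 loading, baseline then compound addition with per-second reads.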

[17] = target: Galactokinase (Homo sapiens) (UniProt P51570); test: qHTS Validation Assay for Inhibitors of Human Galactokinase (GALK) (AID 493189); also: 0% is about no effect
Summary of the method: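 Luminescence from leftover ATP (Kinase-Glo Plus, 10 min) served as read-out after a 1 h room-temperature reaction of 5 nM GALK, 100 uM galactose and 35 uM ATP at pH8.0.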

[18] = target: M-phase phosphoprotein 8 (Homo sapiens) (UniProt Q99549); test: qHTS Validation Assay for Inhibitors for MPP8 Chromodomain Interactions with Methylated Histone Tails (AID 488949);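 also: AlphaScreen signal from MPP8 chromodomain bound to biotinylated H3K9me3 peptide; top concentration of the series differs between compounds; % is scaled to controls: 0 for no effect and ±100 for the full control effect; nearly all actives have a fitted effect of over 55% in size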
Summary of the method: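 AlphaScreen read-out: streptavidin donor and nickel chelate acceptor beads (final 10 ug/mL), 30 min in the dark at RT. Complex of 50 nM MPP8 and 50 nM b-H3(1-18)K9me3 peptide had been exposed to compounds for 30 min beforehand.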

[19] = qHTS for differential inhibitors of proliferation of Plasmodium falciparum line HB3 (AID 1886); conditions: Potency: Plasmodium falciparum HB3 proliferation inhibition;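 also: parasites grown with compound for 72 h before SYBR Green readout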; also: potency is read from the fitted curve at half-maximal effect
[20] = target: Cytochrome P450 2D6 (Homo sapiens) (UniProt P10635); test: qHTS Assay for Inhibitors and Substrates of Cytochrome P450 2D6 (AID 891); also: nearly all actives have a fitted effect of over 60% in size; also: potency is read from the fitted curve at half-maximal effect
Summary of the method: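 Luminescent read-out of luciferin formed by 5 nM human CYP2D6 demethylating 30 uM Luciferin-ME EGE (Km level) over 60 min at room temperature after NADPH regeneration addition. Data normalized to full inhibition by 1.43 uM quinidine.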

Sequence of Thyrotropin receptor (Homo sapiens) (P16473 whole entry, looked up): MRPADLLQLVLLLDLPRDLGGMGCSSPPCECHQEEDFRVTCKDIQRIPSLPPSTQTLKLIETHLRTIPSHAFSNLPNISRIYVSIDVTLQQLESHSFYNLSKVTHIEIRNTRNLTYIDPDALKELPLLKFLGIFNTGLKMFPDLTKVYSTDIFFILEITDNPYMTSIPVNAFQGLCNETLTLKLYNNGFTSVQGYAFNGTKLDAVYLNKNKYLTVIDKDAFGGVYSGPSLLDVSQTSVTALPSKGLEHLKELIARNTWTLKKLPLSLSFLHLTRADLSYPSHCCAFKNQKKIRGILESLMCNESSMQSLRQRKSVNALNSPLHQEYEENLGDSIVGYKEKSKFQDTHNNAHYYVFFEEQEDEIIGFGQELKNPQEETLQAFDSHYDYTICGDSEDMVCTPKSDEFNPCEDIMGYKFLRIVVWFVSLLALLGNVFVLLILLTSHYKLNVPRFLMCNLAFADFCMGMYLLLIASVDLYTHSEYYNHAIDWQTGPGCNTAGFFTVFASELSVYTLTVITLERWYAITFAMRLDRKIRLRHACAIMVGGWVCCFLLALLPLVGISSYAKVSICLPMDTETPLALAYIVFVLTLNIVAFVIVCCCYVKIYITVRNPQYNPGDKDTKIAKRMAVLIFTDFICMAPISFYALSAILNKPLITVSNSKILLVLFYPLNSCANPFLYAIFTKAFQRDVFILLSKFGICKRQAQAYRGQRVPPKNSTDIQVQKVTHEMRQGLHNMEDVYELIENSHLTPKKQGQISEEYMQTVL
Sequence of ATP-dependent DNA helicase Q1 (Homo sapiens) (P46063 whole entry, looked up): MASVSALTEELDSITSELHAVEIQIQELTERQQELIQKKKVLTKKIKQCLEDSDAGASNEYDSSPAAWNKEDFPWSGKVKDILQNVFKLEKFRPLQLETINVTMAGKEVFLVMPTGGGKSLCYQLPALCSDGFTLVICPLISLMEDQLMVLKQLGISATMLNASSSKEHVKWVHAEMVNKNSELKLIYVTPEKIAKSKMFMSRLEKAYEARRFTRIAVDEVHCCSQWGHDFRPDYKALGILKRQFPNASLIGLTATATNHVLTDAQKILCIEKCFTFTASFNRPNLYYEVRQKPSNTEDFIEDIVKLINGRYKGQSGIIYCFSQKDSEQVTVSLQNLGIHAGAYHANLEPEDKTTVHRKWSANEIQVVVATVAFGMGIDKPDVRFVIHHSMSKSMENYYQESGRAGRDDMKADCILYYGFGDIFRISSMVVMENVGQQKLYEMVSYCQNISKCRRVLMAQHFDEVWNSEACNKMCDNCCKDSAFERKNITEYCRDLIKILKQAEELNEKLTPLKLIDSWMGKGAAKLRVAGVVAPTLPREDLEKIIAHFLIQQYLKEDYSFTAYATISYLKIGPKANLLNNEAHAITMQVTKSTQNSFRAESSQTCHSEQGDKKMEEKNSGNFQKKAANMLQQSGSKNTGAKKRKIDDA
Sequence of Cytochrome P450 3A4 (Homo sapiens) (P08684 whole entry, looked up): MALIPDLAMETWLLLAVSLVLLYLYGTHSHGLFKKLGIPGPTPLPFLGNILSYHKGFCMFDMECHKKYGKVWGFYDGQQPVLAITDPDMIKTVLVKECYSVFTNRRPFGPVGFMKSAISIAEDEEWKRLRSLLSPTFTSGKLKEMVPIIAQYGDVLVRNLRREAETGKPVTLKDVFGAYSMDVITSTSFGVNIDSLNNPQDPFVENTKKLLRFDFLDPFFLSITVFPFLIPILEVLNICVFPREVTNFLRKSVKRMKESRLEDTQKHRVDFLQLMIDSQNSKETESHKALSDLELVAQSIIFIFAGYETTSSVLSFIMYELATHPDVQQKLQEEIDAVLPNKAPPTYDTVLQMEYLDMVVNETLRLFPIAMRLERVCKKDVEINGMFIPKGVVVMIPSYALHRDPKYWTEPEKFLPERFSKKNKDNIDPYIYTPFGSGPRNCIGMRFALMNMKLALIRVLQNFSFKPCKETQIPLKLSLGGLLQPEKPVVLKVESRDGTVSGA
Sequence of Transient receptor potential cation channel subfamily V member 1 (Homo sapiens) (Q8NER1 whole entry, looked up): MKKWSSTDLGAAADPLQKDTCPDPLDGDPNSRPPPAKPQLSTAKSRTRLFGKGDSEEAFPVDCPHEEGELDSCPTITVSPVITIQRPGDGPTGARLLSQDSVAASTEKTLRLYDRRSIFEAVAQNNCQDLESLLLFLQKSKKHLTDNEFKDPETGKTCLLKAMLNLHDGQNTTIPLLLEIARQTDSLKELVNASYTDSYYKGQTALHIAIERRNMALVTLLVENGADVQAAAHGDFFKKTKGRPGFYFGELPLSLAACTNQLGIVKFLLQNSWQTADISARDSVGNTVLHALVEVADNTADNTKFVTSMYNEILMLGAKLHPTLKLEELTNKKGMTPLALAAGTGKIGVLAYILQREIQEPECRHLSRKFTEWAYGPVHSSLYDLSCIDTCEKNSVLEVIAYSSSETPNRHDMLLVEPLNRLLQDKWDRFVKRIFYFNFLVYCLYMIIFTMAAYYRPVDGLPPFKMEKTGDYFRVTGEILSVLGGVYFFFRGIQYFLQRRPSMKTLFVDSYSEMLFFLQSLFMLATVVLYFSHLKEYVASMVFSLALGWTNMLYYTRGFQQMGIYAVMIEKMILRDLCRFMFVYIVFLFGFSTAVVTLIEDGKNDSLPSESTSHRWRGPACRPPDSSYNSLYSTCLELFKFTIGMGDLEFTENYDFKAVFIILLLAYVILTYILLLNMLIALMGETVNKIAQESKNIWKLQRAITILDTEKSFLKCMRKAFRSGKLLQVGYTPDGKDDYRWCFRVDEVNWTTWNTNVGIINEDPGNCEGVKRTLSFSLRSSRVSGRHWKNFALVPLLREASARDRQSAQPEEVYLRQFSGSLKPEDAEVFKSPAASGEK
Sequence of Muscarinic acetylcholine receptor M1 (Rattus norvegicus) (P08482 whole entry, looked up): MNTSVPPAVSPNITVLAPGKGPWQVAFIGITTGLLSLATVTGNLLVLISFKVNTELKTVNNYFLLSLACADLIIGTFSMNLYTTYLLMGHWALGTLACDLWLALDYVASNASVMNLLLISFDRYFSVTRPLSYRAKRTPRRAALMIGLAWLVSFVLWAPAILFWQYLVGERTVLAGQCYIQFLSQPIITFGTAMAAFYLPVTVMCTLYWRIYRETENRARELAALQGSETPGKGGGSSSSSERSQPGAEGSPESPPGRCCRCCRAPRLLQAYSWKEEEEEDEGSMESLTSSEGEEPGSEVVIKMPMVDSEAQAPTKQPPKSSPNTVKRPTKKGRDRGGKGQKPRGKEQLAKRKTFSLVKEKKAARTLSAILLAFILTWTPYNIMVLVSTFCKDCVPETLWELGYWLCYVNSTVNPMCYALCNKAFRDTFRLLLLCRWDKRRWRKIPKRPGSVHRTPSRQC
Sequence of DNA repair nuclease/redox regulator APEX1 (Homo sapiens) (P27695 whole entry, looked up): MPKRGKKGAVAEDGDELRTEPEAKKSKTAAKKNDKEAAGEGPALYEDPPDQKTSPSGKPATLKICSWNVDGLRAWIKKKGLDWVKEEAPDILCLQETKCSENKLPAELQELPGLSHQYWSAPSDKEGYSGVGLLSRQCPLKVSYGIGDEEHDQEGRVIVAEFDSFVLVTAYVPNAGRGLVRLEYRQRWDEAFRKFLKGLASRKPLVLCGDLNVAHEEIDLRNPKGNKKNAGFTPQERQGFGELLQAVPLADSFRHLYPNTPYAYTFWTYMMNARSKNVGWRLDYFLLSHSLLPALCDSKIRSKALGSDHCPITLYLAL
Sequence of Thyrotropin-releasing hormone receptor (Homo sapiens) (P34981 whole entry, looked up): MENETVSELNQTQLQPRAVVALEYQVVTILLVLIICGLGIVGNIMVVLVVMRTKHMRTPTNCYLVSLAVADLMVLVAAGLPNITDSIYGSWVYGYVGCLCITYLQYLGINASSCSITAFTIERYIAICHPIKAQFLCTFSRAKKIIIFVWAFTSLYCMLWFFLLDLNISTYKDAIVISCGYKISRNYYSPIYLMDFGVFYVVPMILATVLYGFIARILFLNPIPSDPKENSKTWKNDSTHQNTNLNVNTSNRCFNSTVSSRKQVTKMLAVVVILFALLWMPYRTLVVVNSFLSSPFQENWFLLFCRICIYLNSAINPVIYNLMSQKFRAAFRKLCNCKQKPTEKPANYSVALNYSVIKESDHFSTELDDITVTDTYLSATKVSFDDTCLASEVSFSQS
Sequence of M-phase phosphoprotein 8 (Homo sapiens) (Q99549 whole entry, looked up): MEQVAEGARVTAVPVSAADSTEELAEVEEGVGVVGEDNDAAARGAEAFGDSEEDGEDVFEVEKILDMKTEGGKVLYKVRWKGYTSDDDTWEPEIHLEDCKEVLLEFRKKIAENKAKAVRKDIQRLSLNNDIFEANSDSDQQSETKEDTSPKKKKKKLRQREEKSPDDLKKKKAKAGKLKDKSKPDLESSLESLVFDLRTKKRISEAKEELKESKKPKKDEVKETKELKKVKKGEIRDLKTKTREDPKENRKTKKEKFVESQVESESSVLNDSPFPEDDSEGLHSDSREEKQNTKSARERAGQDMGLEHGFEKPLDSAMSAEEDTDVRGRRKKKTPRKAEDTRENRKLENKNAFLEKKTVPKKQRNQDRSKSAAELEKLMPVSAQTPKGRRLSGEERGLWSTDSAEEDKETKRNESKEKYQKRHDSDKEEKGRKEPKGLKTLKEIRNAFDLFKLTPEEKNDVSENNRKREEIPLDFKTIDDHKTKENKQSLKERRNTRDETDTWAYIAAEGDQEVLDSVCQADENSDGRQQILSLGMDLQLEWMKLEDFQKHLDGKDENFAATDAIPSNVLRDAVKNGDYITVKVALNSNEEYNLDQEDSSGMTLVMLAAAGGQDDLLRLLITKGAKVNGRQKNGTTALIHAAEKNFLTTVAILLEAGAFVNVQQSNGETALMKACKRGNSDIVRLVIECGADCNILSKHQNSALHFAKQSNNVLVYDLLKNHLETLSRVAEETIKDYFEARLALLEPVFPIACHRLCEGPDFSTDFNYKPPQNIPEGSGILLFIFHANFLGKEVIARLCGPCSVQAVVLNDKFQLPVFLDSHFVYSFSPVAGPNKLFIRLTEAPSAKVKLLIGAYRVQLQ
Sequence of Ferritin light chain (Equus caballus) (P02791 2-175 limits assumed): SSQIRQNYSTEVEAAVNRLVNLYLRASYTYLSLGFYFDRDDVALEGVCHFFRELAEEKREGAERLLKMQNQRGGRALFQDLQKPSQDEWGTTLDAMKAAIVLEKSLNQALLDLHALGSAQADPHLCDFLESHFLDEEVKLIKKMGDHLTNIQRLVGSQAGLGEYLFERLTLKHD

CN(C(=O)Cc1ccc(Cl)c(Cl)c1)[C@@H](CN1CCCC1)c1cccc(OCC(=O)O)c1
inactive: Potency [1] | Potency [2]

COC(=O)c1cc2c(cn1)[nH]c1ccccc12
active: Potency [1] 15.8 µM | Potency [8] 11.2 µM | Potency [9] 12.6 µM
inactive: outcome [3] | Potency [2] | outcome [4] | Potency [5] | Potency [6] | outcome [7] | outcome [10] | Potency [11] | Potency [12] | Potency [13] | outcome [14] | outcome [15] | activation [16] 1.44% | outcome [17]

CC(C)=CCCC1(C)C=Cc2c(O)c3c(c(CC=C(C)C)c2O1)OC12C(=CC4CC1C(C)(C)OC2(C/C=C(/C)C(=O)O)C4O)C3=O (stereo not drawn)
inactive: Potency [1]

CP(=O)(O)CCCN
active: Potency [9] 2.82 µM
inactive: Potency [2] | outcome [4] | Potency [5] | Potency [6] | outcome [7] | outcome [10] | Potency [11] | Potency [13] | Potency [18] | outcome [14] | outcome [15] | activation [16] 1.06% | outcome [17]

CC(O)C(C)OC(=O)[C@@H]1C[C@@H]2c3cccc4c3c(cn4C(C)C)C[C@H]2N(C)C1 (stereo partly drawn)
active: Potency [8] 11.2 µM | Potency [9] 7.94 µM | Potency [19] 14.1 µM
inactive: outcome [4] | Potency [5] | Potency [6] | outcome [7] | outcome [10] | Potency [11] | Potency [12] | Potency [13] | Potency [18] | outcome [14] | outcome [15] | activation [16] 4% | outcome [17]

COc1cc(CCN)ccc1O
inactive: outcome [3] | outcome [4] | Potency [5] | Potency [6] | outcome [7] | Potency [8] | Potency [9] | Potency [19] | outcome [10] | Potency [11] | Potency [12] | Potency [13] | Potency [18] | outcome [14] | outcome [15] | activation [16] -0.312% | outcome [17]

C[C@@H](C(=O)OC1C[C@H]2CC[C@@H](C1)N2C)c1ccc(Br)cc1 (stereo partly drawn)
active: Potency [20] 3.98 µM

CCCCCCC[n+]1ccc(-c2cc[n+](CCCCCCC)cc2)cc1
active: Potency [20] 7.94 µM

Oc1ccc2c3c1O[C@H]1c4[nH]c5ccccc5c4C[C@]4(O)[C@H](C2)N(CC2CC2)CC[C@@]314
inactive: Potency [1]
active: Potency [20] 2.51 µM and 631 nM

COc1ccc(CCN)cc1O
inactive: outcome [3] | Potency [2] | outcome [4] | Potency [6] | outcome [7] | Potency [8] | Potency [9] | Potency [19] | outcome [10] | Potency [11] | Potency [13] | Potency [18] | outcome [14] | outcome [15] | activation [16] 1.06% | outcome [17]

COc1ccc2c3c([nH]c2c1)C(C)=NCC3
active: Potency [20] 3.98 µM
inactive: Potency [1]

C[C@H](N)Cc1c[nH]c2ccc(OCc3cccs3)cc12
active: Potency [20] 0.794 µM
inactive: Potency [1]

CC[C@H](Oc1ccc(Cl)cc1)C(=O)OC1C[C@H]2CC[C@@H](C1)N2C (stereo partly drawn)
active: Potency [20] 0.0063 µM

C[N+]1(C)CCc2cc3c(cc2C1C1OC(=O)c2c1ccc1c2OCO1)OCO3 (stereo not drawn)
inactive: outcome [4] | Potency [5] | Potency [6] | outcome [7] | Potency [8] | Potency [19] | outcome [10] | Potency [11] | Potency [12] | Potency [13] | Potency [18] | outcome [14] | outcome [15] | activation [16] 0.938% | outcome [17]

N[C@@H](Cn1cc(I)c(=O)[nH]c1=O)C(=O)O
inactive: outcome [3] | Potency [2] | outcome [4] | Potency [5] | Potency [6] | Potency [8] | Potency [9] | Potency [19] | outcome [10] | Potency [11] | Potency [12] | Potency [13] | Potency [18] | outcome [14] | outcome [15] | activation [16] 0.375% | outcome [17]

COc1ccc2[nH]cc(C3=CCNCC3)c2c1
inactive: Potency [1]

N[C@H](CCCCCP(=O)(O)O)C(=O)O
inactive: Potency [20] | outcome [3] | Potency [2] | outcome [4] | Potency [5] | Potency [6] | Potency [8] | Potency [9] | Potency [19] | outcome [10] | Potency [11] | Potency [12] | Potency [13] | Potency [18] | outcome [14] | outcome [15] | activation [16] -0.125% | outcome [17]
